Source: PubChem
3T3 cytotox: NIH 3T3 cell cytotoxicity. NIH 3T3 viability, CellTiter-Glo ATP luminescence, 48-72 h. Potency, µM (series often up to 96.7 µM), for inactives: at the top dose activity change, negative = cytotoxicity, actives largely listed as inhibitors. hit rate 4.3% among 94,000; also: % is scaled to controls: 0 for no effect and ±100 for the full control effect; nearly all actives have a fitted effect of over 55% in size
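Viability of NIH 3T3 cells after 48 or 72 hr compound treatment at 37 °C was assessed by CellTiter-Glo, with luminescence imaged following a 10 min room-temperature step.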
FLuc inh-1: Photinus pyralis luciferase inhibition; P08659; purified P. pyralis luciferase, luminescence, biochemical; Potency, µM (highest dose often 115 µM), actives largely listed as inhibitors; hit rate 2.5% among 76,000; AID 1347043; also: % is scaled to controls: 0 for no effect and ±100 for the full control effect; nearly all actives have a fitted effect of over 65% in size
Target sequence (P08659 whole entry, looked up): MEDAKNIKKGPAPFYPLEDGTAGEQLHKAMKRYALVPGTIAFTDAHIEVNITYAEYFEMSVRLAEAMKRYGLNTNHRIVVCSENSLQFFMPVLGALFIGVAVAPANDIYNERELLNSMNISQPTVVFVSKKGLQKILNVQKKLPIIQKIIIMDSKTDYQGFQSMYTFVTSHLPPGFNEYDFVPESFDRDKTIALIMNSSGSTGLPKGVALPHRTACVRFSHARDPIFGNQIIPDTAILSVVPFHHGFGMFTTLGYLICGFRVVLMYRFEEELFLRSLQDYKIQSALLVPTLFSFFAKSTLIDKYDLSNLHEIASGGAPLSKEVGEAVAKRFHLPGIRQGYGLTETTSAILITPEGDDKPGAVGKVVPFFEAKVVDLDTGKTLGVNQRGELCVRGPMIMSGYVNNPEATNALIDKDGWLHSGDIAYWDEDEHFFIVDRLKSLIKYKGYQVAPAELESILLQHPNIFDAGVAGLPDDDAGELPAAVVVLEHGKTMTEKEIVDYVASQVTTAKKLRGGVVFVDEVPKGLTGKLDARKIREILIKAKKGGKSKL
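Purified P. pyralis luciferase (10nM final) in 50mM Tris acetate pH 7.5, 10mM Mg acetate, 0.01% Tween-20, 0.05% BSA with 10uM D-luciferin and 10uM ATP. Compounds titrated qHTS. Luminescence imaged on CCD.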
HEK293 tox: cytotoxic compounds in HEK 293 cells. HEK 293 viability, ATP luminescence (CellTiter-Glo), 48-72 h. hit rate 6.6% among 94,000. Potency, µM (series often up to 115 µM), inactives show at the top dose activity change, negative = cytotoxicity, most hits filed as inhibitors; also: % is scaled to controls: 0 for no effect and ±100 for the full control effect; nearly all actives have a fitted effect of over 60% in size
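CellTiter-Glo luminescence (cellular ATP) was read after 48 or 72 hr of compound exposure at 37 degree Celsius. Cells were HEK 293 plated at 250 cells/well.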
hNpr1 antagonist: antagonists of human natriuretic peptide receptor Npr1; hit rate 1.6% among 76,000; Potency, µM (series often up to 46.3 µM), inactives show top-dose activity change, negative = inhibition, most hits filed as inhibitors; HEK293 hNpr1 GloSensor cGMP, ANP-stimulated luminescence; AID 1347048; P16066; calls by dose curve; also: % is scaled to controls: 0 for no effect and ±100 for the full control effect; nearly all actives have a fitted effect of over 60% in size
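Compound pre-incubated 30 min at room temperature on GloSensor-loaded HEK293 cells stably carrying hNpr1 and the pGS-40F cGMP biosensor. Stimulation uses hNppA at 0.1 nM final; luminescence is taken at baseline and 20 min post-agonist.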
FLuc SDR no ATP: stabilizes firefly luciferase without ATP | shares compounds with FLuc inh-1 | Purified FLuc-C-HiBiT, Nano-Glo HiBiT luminescence, no ATP | Potency, µM (doses to about 32.7 µM), for inactives: top-dose activation (signal gain), actives largely listed as activators | hit rate 7.8% among 1,300; also: nearly all actives have a fitted effect of over 55% in size
FLuc SDR ATP: stabilizes firefly luciferase with ATP present | hit rate 8.7% among 1,300 | shares compounds with FLuc inh-1 | Potency, µM (titrated, usually from 32.7 µM), inactives show at the highest dose activation (gain of signal), actives largely listed as activators | AID 1963319 | purified FLuc-C-HiBiT + ATP, HiBiT complementation luminescence;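 also: signal reports ligand binding via conformational change of the enzyme rather than luciferase catalysis; % of control where 0% means no effect; nearly all actives have a fitted effect of over 55% in size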
FLuc inh-2: firefly luciferase enzyme inhibition | shares compounds with FLuc inh-1 | purified FLuc-C-HiBiT enzyme, luciferin luminescence | Potency, µM (doses to about 32.7 µM), without a hit: at the highest dose activity change, negative = inhibition, hits mostly inhibitors | hit rate 42% among 1,300 | AID 1963320; also: % is scaled to controls: 0 for no effect and ±100 for the full control effect; nearly all actives have a fitted effect of over 70% in size
Starred values were filed as active, the others as inactive; i = inactive; ? = inconclusive; · = not tested or not shown; [ ] = dose if it differs, or a comment. Shown are actives, neighbours in structure and some others; about 11% of the full set was active somewhere. Unless noted, calls follow the shape of the dose curve; as a rule, active = well fitted curve in the direction sought with a large enough effect; inconclusive = small, poorly fitted or top-dose-only effect, or another doubt; inactive = no such curve, though single readings can be large; an effect the other way counts as inactive or inconclusive. Potency is read from the fitted curve at half-maximal effect.

SMILES | 3T3 cytotox | FLuc inh-1 | HEK293 tox | hNpr1 antagonist | FLuc SDR no ATP | FLuc SDR ATP | FLuc inh-2
O=C(C1CCCCC1)N1CCC2(CC1)CC(Cc1nc(-c3cnccn3)no1)CCO2 (stereo not given) | -28.9% | · | -23.3% | · | · | · | ·
COc1ccc(C(=O)NC2CCN(c3cc(C(F)(F)F)nc(C)n3)CC2)cc1 | ? | i | ? | ? | · | · | ·
CCOC(=O)[C@@H]1[C@@H](OC(N)=O)C(=O)N(C(C)C)C12CCN(S(=O)(=O)c1ccccc1)CC2 | ? | · | 1.7% | · | · | · | ·
O=C(c1ccc(C(F)(F)F)cc1)N1CCc2nc(-c3ccccc3)nc(-c3ccc(Cl)cc3)c2C1 | ? | i | ? | 5.2% | 12.0% | 9.7% | 2.4%
O=C(c1ccccc1)N1CCCN(c2ccc3nnc(C4CC4)n3n2)CC1 | -14.3% | · | -0.7% | · | · | · | ·
O=C(c1cccc(F)c1)N1CCC2(CC1)N=C(c1ccc(Br)cc1)NO2 | ? | i | ? | ? | · | · | ·
CC(C)C(=O)NC1CCN(Cc2ccc(-c3nc4cccc(Cl)c4s3)cc2)CC1 | · | · | · | · | 12.7% | 8.7% | -6.1%
O=C(NCC(F)(F)F)[C@@H]1CCCN1c1nccc(Nc2ccccc2Cl)n1 | -22.1% | · | ? | · | · | · | ·
Nc1nc2c([nH]c(=O)n2C2OC(CO)C(O)C2O)c(=O)[nH]1 (stereo not given) | · | · | · | · | 14.3% | 8.3% | 0.5%
CN(C)c1cccc(-c2cc3c(cn2)CN(Cc2cccnc2)CCN3)c1 | ? | ? | ? | -24.4%[70.6 µM] | · | · | ·
COc1ccc(-c2nc(-c3cccc(C(=O)O)c3)no2)cc1 | · | · | · | · | 1.11µM* | 0.0031µM* | 0.0025µM*
CC(=O)N1CCCC(N2C(=O)c3c(c(C)nn3-c3ccccc3)C2C2CC2)C1 (stereo not given) | ? | · | -10.6% | · | · | · | ·
CCc1cccc(NC(=O)c2cc(-c3ccc[nH]3)n[nH]2)c1 | -13.7% | 8.91µM* | -5.4% | 2.1% | 11.6% | 7.6% | ?
Cc1ccc(-c2nc(-c3ccccc3)no2)c(Cl)c1 | · | · | · | · | 3.94µM* | 3.51µM* | 0.197µM*
COc1ccccc1Nc1ncc2c(n1)CN(C(=O)c1ccc(Cl)cc1)CCN2 | ? | i | ? | -29.8%[70.6 µM] | · | · | ·
Cc1cnc(C2CN(S(=O)(=O)c3ccccc3)C2)n1Cc1cccnc1 | -19.6% | · | i | · | · | · | ·
COc1ccc(C(=O)N2CCCN(c3ccnc4ccnn34)CC2)cc1 | -35.9% | · | ? | · | · | · | ·
COc1ccc(C(=O)N2CCC3(CC2)C(OC)CN3c2cccc(F)c2)cn1 (stereo not given) | -18.5% | i | -20.9% | -1.2% | · | · | ·
O=C(Nc1ccc2c(c1)OCCO2)N1CCCC1Cc1noc(Cc2ccccc2)n1 (stereo not given) | ? | · | -23.4% | · | · | · | ·
CC(C)C[C@@H]1N[C@H](C(=O)N2CCN(C)CC2)Cc2cn(Cc3ccccn3)c3cccc1c23 | ? | i | ? | -1.5% | · | · | ·
Cc1cnc(-c2ccccc2)n1CCNC(=O)C(C)c1ccccc1 (stereo not given) | -24.0% | · | -23.4% | · | · | · | ·
Cc1ccc(NC(=O)Nc2ccccc2)c(=O)n1CC(=O)NCC1CCCO1 (stereo not given) | ? | 14.1µM* | -0.7% | -12.9% | ? | ? | ?
Cc1ccc(-n2ncc3c(N4CCCC(C)C4)ncnc32)c(C)c1 (stereo not given) | · | · | · | · | 29.0% | 19.7% | 11.1µM*
Cc1ccc(NC(=O)Nc2ccc(C)n(CC(=O)N3CCC(C)CC3)c2=O)cc1 | -16.6% | 4.47µM* | ? | -18.0% | ? | ? | 3.94µM*
Cc1cc(C)c(CNC(=O)c2cc(-c3ccnn3C)cc3c2OCCN3C(C)C)c(=O)[nH]1 | ? | i | ? | -0.1%[70.6 µM] | · | · | ·
SMILES | 3T3 cytotox | FLuc inh-1 | HEK293 tox | hNpr1 antagonist | FLuc SDR no ATP | FLuc SDR ATP | FLuc inh-2
CN(C)c1ccc(-c2nc3ccccn3c2Nc2ccc3c(c2)OCCO3)cc1 | · | · | · | · | 18.9% | 13.3% | 11.1µM*
CCn1ccnc1C1CCN(c2nc3ccccc3s2)CC1 | -1.5% | 3.16µM* | ? | ? | 22.4% | 15.7% | ?
O=C(Nc1ccccc1)N1CCn2c(nnc2C2CC2)C1 | -16.7%[138 µM] | · | 0.6%[172 µM] | · | · | · | ·
CC(C)n1cc2cc(C(=O)Nc3ccc4c(c3)OCCO4)sc2c1 | -14.6% | 14.1µM* | 35.5µM* | ? | 22.9% | 17.1% | 9.89µM*
COc1ccc(C(=O)Nc2cc(S(=O)(=O)c3ccc(Cl)cc3)c(O)c(C)c2C)cc1 | · | · | · | · | 19.2% | 13.6% | -13.9%
O=C(NCC1CCCCC1)C1CCc2nc(N3CCN(C(=O)C4CCC4)CC3)sc2C1 (stereo not given) | -10.8% | i | -38.4% | 7.6% | · | · | ·
Cc1ccc(NC(=O)c2ncoc2-c2ccco2)cc1Cl | · | · | · | · | 18.3% | 13.7% | ?
COc1ccccc1-c1nc(-c2cccc(C(=O)O)c2)no1 | · | · | · | · | 8.81µM* | 0.007µM* | 0.0062µM*
